In ChEMBL document CHEMBL3433997, “St. Jude Leishmania screening dataset” (2016):
Where “and” joins values, the source holds several entries; their conditions need not be identical. Equal entries are not always repeated.

Assays:
Assay type in all cases: functional
[1] = biological target: Solute carrier family 2, facilitated glucose transporter member 1 (Homo sapiens) (UniProt P11166); assay: ST_JUDE_LEISH: Cytotoxicity at 2uM final concentration against transgenic Leishmania Mexicana promastigotes LmGLUT1 that are glucose transport deficient and complemented with the human glucose transporter GLUT1. Activity is measured by DNA content using SYBR green in vitro
Solute carrier family 2, facilitated glucose transporter member 1 (Homo sapiens), sequence (P11166 whole entry): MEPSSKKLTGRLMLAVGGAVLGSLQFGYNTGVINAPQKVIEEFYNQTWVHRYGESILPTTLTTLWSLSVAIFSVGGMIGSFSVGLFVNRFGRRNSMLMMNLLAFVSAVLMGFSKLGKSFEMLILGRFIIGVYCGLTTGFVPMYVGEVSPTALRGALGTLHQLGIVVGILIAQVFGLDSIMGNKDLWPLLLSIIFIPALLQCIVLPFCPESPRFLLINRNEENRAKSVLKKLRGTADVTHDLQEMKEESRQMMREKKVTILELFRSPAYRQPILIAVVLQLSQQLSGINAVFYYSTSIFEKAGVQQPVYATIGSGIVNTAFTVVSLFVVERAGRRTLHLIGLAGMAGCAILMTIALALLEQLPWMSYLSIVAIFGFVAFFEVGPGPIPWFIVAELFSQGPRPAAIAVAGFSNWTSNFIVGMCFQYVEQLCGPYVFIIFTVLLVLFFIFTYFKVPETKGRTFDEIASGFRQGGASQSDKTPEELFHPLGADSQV

[2] = biological target: Hexose transporter 1 (Plasmodium falciparum) (UniProt O97467); assay: ST_JUDE_LEISH: Cytotoxicity at 2uM final concentration against transgenic Leishmania Mexicana promastigotes LmPfHT that are glucose transport deficient and complemented with the Plasmodium falciparum hexose transporter. Activity is measured by DNA content using SYBR green in vitro
[3] = biological target: Glucose transporter (Leishmania mexicana) (UniProt O61059); assay: ST_JUDE_LEISH: Cytotoxicity at 2uM final concentration against transgenic Leishmania Mexicana promastigotes LmGT2 that are glucose transport deficient and complemented with the L. Mexicana glucose transporter 2. Activity is measured by DNA content using SYBR green in vitro

Row | Structure (SMILES) | inhibition [1] | inhibition [2] | inhibition [3]
1 | COC(=O)c1ccc(CC(C)NCC(O)c2cccc(OCc3ccccc3)c2)cc1 (stereo not given) | 7.34% | 7.31% | 8.15%
2 | O=C(NC1CCN(CC2(c3ccc(Cl)cc3)CCC2)CC1)c1cc[nH]n1 | 1.71% | -0.69% | -1.02%
3 | CCCCn1c(C)c(C(=O)OCC)c2cc(OC(C)=O)c(Br)cc21 | 1.92% | 1.76% | 3.29%
4 | CC[C@H]1CN2CC[C@H]1C[C@H]2[C@H](O)c1ccnc2ccc(O)cc12 | 0.99% | 2.1% | 1.04%
5 | Cc1[nH]c2ccccc2c1C1=CCN(CCCCC23CCCc4cccc(c42)NC3=O)CC1 (stereo not given) | 2.64% | 2.98% | 2.47%
6 | O=C(NC1CCC(CN2CCC(c3c[nH]c4ccccc34)CC2)CC1)NC12CC3CC(CC(C3)C1)C2 (stereo not given) | 3.42% | 3.16% | 1.41%
7 | CN1CC=C(c2c[nH]c3ccc(Br)cc23)CC1 | 1.93% | 0.19% | -0.72%
8 | O=C(NC1CCC(CN2CCC(c3c[nH]c4ccccc34)CC2)CC1)c1cc2cccc([N+](=O)[O-])c2[nH]1 (stereo not given) | -2.16% | 2.66% | -0.94%
9 | C=C[C@H]1CN2CC[C@H]1C[C@H]2[C@H](O)c1cc(-c2ccc(Cl)cc2)nc2ccc(OC)cc12 | 1.16% | 1.72% | 1.31%
10 | CC(=O)C1(c2ccccc2)CCN(CCC2(c3ccc(Cl)c(Cl)c3)CN(C(=O)CC(C)C)CCO2)CC1 (stereo not given) | -0.51% | 0.43% | -2.67%
11 | CN(C)c1cccc(NC(=O)N[C@H]2N=C(c3ccccc3)c3ccccc3N(CC(=O)N3CCCC3)C2=O)c1 | 2.85% | 2.62% | 2.53%
12 | CCC(C)(C)NC(C)C(O)c1ccc(C(F)(F)F)cc1 (stereo not given) | -0.19% | 0.51% | -0.15%
13 | CC[C@H]1CN2CC[C@H]1C[C@H]2[C@H](O)c1cc(/C=C/c2ccc(F)cc2)nc2ccc(OC)cc12 | 4.05% | 1.87% | 2.03%
14 | Cc1ccccc1C1=CCN(CCCN2c3ccccc3Sc3ccc(Cl)cc32)CC1 | 6.62% | 5.58% | 1.49%
15 | COC(=O)c1ccc(CC(C)NCC(O)c2cccc(Oc3cccc(C(F)(F)F)c3)c2)cc1 (stereo not given) | 8.83% | 6.86% | 6.56%
16 | CC(Cc1ccc(NC(=O)CCCc2ccccc2)cc1)NCCc1cccc(Cl)c1 (stereo not given) | 1.2% | 0.72% | 2.44%
17 | CCOC(=O)c1c(C)n(C2CCCCCC2)c2cc(Br)c(O)cc12 | 2.52% | 0.67% | 4.54%
18 | CC[C@H]1CN2CC[C@H]1C[C@H]2[C@@H](O)c1cc(OCCCN(C)C)nc2ccc(OC)cc12 | -1.68% | -1.68% | -0.74%
19 | COc1ccc(OC)c(CNCC(O)c2cc(C(F)(F)F)cc(C(F)(F)F)c2)c1 (stereo not given) | 5.31% | 6.21% | 3.49%
20 | O=C(C=Cc1ccccc1O)N1CCC(CN2CCC(c3c[nH]c4ccccc34)CC2)CC1 | 2.59% | 2.2% | 2.49%
21 | CC(=O)N(Cc1ccc(-c2ccc(CNCCc3ccccc3)cc2)cc1)C1CCN(Cc2ccccc2)CC1 | 1.67% | 1.69% | 1.11%
22 | COc1ccc(C[C@@H](C)NC[C@H](O)c2cccc(Cl)c2)cc1F | 0.83% and 1.3% | 3.32% and 5.02% | 0.88% and 0.58%
23 | O=C(/C=C/c1ccc(Cl)c(Cl)c1)NC1CCC(CN2CCC(c3c[nH]c4ccccc34)C(O)C2)CC1 (stereo not given) | 5.68% | 3.72% | 4.19%
24 | O=C(/C=C/c1ccc(Cl)c(Cl)c1)NCCC1CCC(N2CCC(c3c[nH]c4ccccc34)CC2)CC1 (stereo not given) | 6.03% | 7.76% | 4.25%

Row | Structure (SMILES) | inhibition [1] | inhibition [2] | inhibition [3]
25 | COc1cc(C(=O)NC2CCC(CN3CCC(c4c[nH]c5ccccc45)CC3)CC2)cc(Cl)n1 (stereo not given) | 1.3% | -0.71% | 2.31%
26 | COc1ccccc1CNCC(O)c1cc(C(F)(F)F)ccc1C(F)(F)F (stereo not given) | 0.84% | 0.58% | 1.6%
27 | CCN1CCC2(c3cccc(OC)c3)Cc3nc4ccccc4c(-c4ccccc4)c3CC2C1 (stereo not given) | 3.21% | 1.3% | 2.12%
28 | N=C(N)NC(=O)Nc1ccc([N+](=O)[O-])c(Cl)c1 | 0.15% | 1.53% | 0.59%
29 | CCN(Cc1ccccc1)CC(O)c1ccc(Cl)c(Cl)c1 (stereo not given) | 0.91% | 0.62% | 1.21%
30 | CC(=O)Nc1ccc(OCCN(CC(F)(F)F)c2ccc(C#N)cc2C(F)(F)F)cc1 | 2.13% | 2.71% | 0.98%
31 | CCOC(=O)c1c(CN2CCN(C)CC2)n(Cc2ccccc2)c2cc(Br)c(O)cc12 | 17.4% | 16.7% | 12.7%
32 | CCOC(=O)c1ccc(CC(C)NCC(O)c2cccc(C(F)(F)F)c2)cc1 (stereo not given) | -2.26% | -1.71% | -0.87%
33 | COCCNCc1cccc(-c2cccc(CN(C(=O)Nc3ccccc3)C3CCN(Cc4ccccc4)CC3)c2)c1 | 3.2% | 2.07% | 1.33%
34 | CN(c1cc(NC(=O)c2ccc(F)cc2)ccn1)C1CCN(Cc2cccc(C#N)c2)CC1 | 3.24% | -2.19% | 5.14%
35 | O=C(/C=C/c1cccc(Cl)c1)NC1CCC(CN2CCC(c3c[nH]c4ccccc34)CC2)CC1 (stereo not given) | 2.39% and 2.9% | 2.82% and 1.43% | -0.58% and 2.44%
36 | O=C(/C=C/c1ccc(Cl)c(Cl)c1)NCC1CCCC(CN2CCC(c3c[nH]c4ccccc34)CC2)C1 (stereo not given) | 2.54% | 3.43% | 0.26%
37 | CC(Cc1ccc(CSC(C)C)cc1)NCC(O)c1cccc(Cl)c1 (stereo not given) | 3.54% | 3.54% | 3.37%
38 | COc1ccc(N(c2nc(-c3cc(Cl)ccc3Cl)cs2)C2CCNCC2)cc1 | 0.66% | -0.12% | 1.62%
39 | CC[C@H]1CN2CC[C@H]1C[C@H]2[C@H](O)c1cc(-c2ccc(C)cc2)nc2ccc(OC)cc12 | 1.44% | 0.47% | -0.1%
40 | C=CCOc1ccccc1CNCC(O)c1cccc(C(F)(F)F)c1 (stereo not given) | 2.78% | 3.47% | 2.61%
41 | O=C(NCc1ccc(S(=O)(=O)N2CCC(CN3CCC(c4c[nH]c5ccccc45)CC3)CC2)s1)c1ccccc1 | 3.85% | 3.63% | 3.02%
42 | Cc1[nH]c2cc(Cl)ccc2c1C1=CCN(CCCCC2(C)C(=O)Nc3ccccc32)CC1 (stereo not given) | 2.01% | 0.91% | 1.15%
43 | OC(CNC12CC3CC(CC(C3)C1)C2)c1cccc(C(F)(F)F)c1 (stereo not given) | -1.52% | -1.19% | -0.45%
44 | CCCCCCCc1cc(O)c2c(c1)OC(C)(C)c1ccncc1-2 | 1.49% | 2.54% | 1.72%
45 | CC[C@H]1CN2CC[C@@H]1C[C@H]2[C@H](O)c1cc(N2CCC(O)CC2)nc2ccc(OC)cc12 | -1.16% | -0.97% | -0.9%
46 | O=C(/C=C/c1cc(F)cc(C(F)(F)F)c1)N1CCC(CN2CCC(c3c[nH]c4ccccc34)CC2)CC1 | 0.47% | 1.39% | 2.96%
47 | O=C(NC1CCC(CN2CCC(c3c[nH]c4ccccc34)CC2)CC1)c1ccc(-c2ccccc2[N+](=O)[O-])o1 (stereo not given) | 3.68% | 1.85% | -0.67%
48 | CC(=O)Nc1ccc(OCCN(CC(C)(C)C)c2ccc(C#N)c(C(F)(F)F)c2)c(Cl)c1 | 4.2% | 5.82% | 3.22%

Row | Structure (SMILES) | inhibition [1] | inhibition [2] | inhibition [3]
49 | N#Cc1ccc(N(CC(=O)NCCc2ccc(F)cc2)CC2CC2)c2ccccc12 | -0.35% | -0.59% | 1.47%
50 | COc1cccc(CC(C)NCC(O)c2cccc(Cl)c2)c1 (stereo not given) | 0.74% | 2.67% | 1.92%
51 | COCCNCc1ccc(-c2ccc(CN(C(=O)NC3CCCCC3)C3CCN(Cc4ccccc4)CC3)cc2)cc1 | 2.65% | 2% | -1.48%
52 | CC[C@H]1CN2CC[C@@H]1C[C@H]2[C@H](O)c1cc(-c2cccnc2)nc2ccc(OC)cc12 | 4.01% | 4.01% | 4.02%
53 | Cc1cccc2c(C3CCN(CC4CCC(NC(=O)/C=C/c5ccc(Cl)c(Cl)c5)CC4)CC3)c[nH]c12 (stereo not given) | 10.9% | 9.79% | 8.09%
54 | COC(=O)c1ccc(C[C@@H](C)NC[C@H](O)c2cccc(C(F)(F)F)c2)cc1 | 3.2% | 4.43% | 0.45%
55 | CCCCCCCCNCC(O)c1ccc(Cl)c(Cl)c1 (stereo not given) | 2.51% | 3.44% | 1.24%
56 | O=C(NC1CCC(CN2CCC(c3c[nH]c4ccccc34)CC2)CC1)[C@H]1Cc2ccccc2CN1 (stereo not given in full) | 1.47% | 2.41% | 4.44%
57 | CNCCCCCCOc1ccc(CC(C)NCC(O)c2cccc(C(F)(F)F)c2)cc1 (stereo not given) | 18.4% | 2.66% | 1.22%
58 | N#Cc1c(Cl)cccc1Oc1ccc(S(=O)(=O)NC2CCC(CN3CCC(c4c[nH]c5ccccc45)CC3)CC2)cc1 (stereo not given) | 0.9% and 1.4% | 1.87% and 1.07% | 0.19% and -0.57%
59 | CC[C@H]1CN2CC[C@@H]1C[C@H]2[C@H](O)c1cc(N2CCC(C)CC2)nc2ccc(OC)cc12 | 7.8% | 9.59% | 5.06%
60 | COC(C(=O)OCCC1CCCN1C)(c1ccccc1)C1CCCCC1 (stereo not given) | 11.6% | 10.5% | 10.5%
61 | C=C[C@H]1CN2CC[C@H]1C[C@@H]2[C@@H](O)c1ccnc2ccccc12 | -1.24% | 1.12% | 0.13%
62 | CCCN(CCC)CCOC(=O)C(OCC)(c1ccccc1)c1ccccc1 | 1.8% | 0.63% | -0.33%
63 | CC[C@H]1CN2CC[C@@H]1C[C@H]2[C@H](O)c1cc(N2CCSCC2)nc2ccc(OC)cc12 | 3.55% | 3.67% | -0.01%
64 | COc1ccc2[nH]cc(C3CCN(Cc4ccc(NC(=O)c5ccc(-c6ccccc6)cc5)cc4)CC3)c2c1 | 3.87% | 2.27% | 3.28%
65 | CC[C@H]1CN2CC[C@@H]1C[C@H]2[C@H](O)c1cc(N2CCC(O)(c3ccc(Cl)cc3)CC2)nc2ccc(OC)cc12 | 6.73% | 1.34% | 2.62%
66 | COC(=O)c1ccc(CC(C)NCC(O)c2cccc(SC(F)(F)F)c2)cc1 (stereo not given) | 2.85% | 4.05% | 4.01%
67 | CC[C@H]1CN2CC[C@@H]1C[C@H]2[C@H](O)c1cc(N2CCC(CO)CC2)nc2ccc(OC)cc12 | 1.5% | 1.17% | 2.66%
68 | COc1cccc(CN2CCC(CCOC(c3ccccc3)c3ccc(Cl)cc3)CC2)c1O (stereo not given) | 26.2% | 26.5% | 12.5%
69 | COc1ccc(CC(C)NCC(O)c2cccc(Cl)c2)cc1C (stereo not given) | 7.48% | 5.85% | 7.3%
70 | CN(C(=O)OCc1ccccc1)C1CCC(CCN2CCC3(CC2)C(=O)NCN3c2cccc(C(F)(F)F)c2)(c2ccccc2)CC1 (stereo not given) | 2.48% | 1.12% | 2.55%
